Rows were chosen to be rich in hits. Some 19% of all compounds tested hit in one or more screens of this group.
IL1B secr inh = inflammasome signaling inhibition, IL-1 beta readout; activity change, % at 57.5 µM; 360,000 tested, 4.7% active; THP-1 LPS/ATP IL-1B secretion, AlphaLISA, 16 h; active compounds read low; in the data active = activity change below about -50%; inconclusive = mostly about -30% to -49%
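THP-1 cells pretreated 1 hr with compounds (up to 57.5 uM final), then stimulated with LPS (250 ng/mL final) plus ATP (1.25 mM final); secreted IL-1B measured by AlphaLISA after 16 hr, decreased signal indicating inhibition.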
TDP1 cell CPT = growth inhibition of DT40 Tdp1-/-;hTDP1 cells with camptothecin (screen for TDP1 inhibitors); chicken DT40 Tdp1-/-;hTDP1 cells + 20 nM CPT, ATP luminescence, 48 h; Potency, µM (highest dose often 46.2 µM), for the others: top-dose activity change, negative = growth inhibition, actives largely listed as inhibitors; 420,000 tested, 12% active; also: potency is read from the fitted curve at half-maximal effect; nearly all actives have a fitted effect of over 55% in size
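Chicken DT40 Tdp1-/- cells complemented with human TDP1, 400 cells/well, exposed to compounds plus 20 nM camptothecin for at least 48 h at 37 C; viability read as ATP content by CellTiter-Glo luminescence.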
HT1080 IDH1KD tx = kills HT-1080 cells with IDH1 knockdown; HT-1080 IDH1 knockdown viability, ATP luminescence, 48 h; Potency, µM (series often up to 46.1 µM), for the others: top-dose activity, negative = toxicity, hits mostly cytotoxic; 360,000 tested, 2% active;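 also: potency is read from the fitted curve at half-maximal effect; 0% = DMSO wells and -100% = cell-free medium wells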
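In this qHTS, HT-1080 cells depleted of IDH1 are exposed for 48 h at 37 °C to compound titrations. Toxicity is scored from CellTiter-Glo luminescence, with DMSO as full viability and medium alone as none.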
ELG1 repair inh = inhibitors of ELG1-dependent DNA repair in HEK293T cells | HEK293T ELG1-luciferase reporter, luminescence, 16 h; DNA damage induced by 5-fluorouridine | Potency, µM (highest dose often 46.1 µM), inactives show at the top dose activity change, negative = inhibition, hits mostly inhibitors | 330,000 tested, 2.3% active | AID 504467; also: potency is read from the fitted curve at half-maximal effect; nearly all actives have a fitted effect of over 55% in size
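DMSO vehicle served as the neutral condition. Each well held 2,000 cells given 5-fluorouridine plus compound; after 16 hr at 37 °C/5% CO2, ONE-Glo was added and luciferase measured 30 min later.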
HT1080-NT tox = kills 2HG-producing HT-1080-NT fibrosarcoma cells | HT-1080-NT fibrosarcoma viability, CellTiter-Glo ATP luminescence, 48 h | Potency, µM (series often up to 46.1 µM), without a hit: at the top dose activity, negative = less viability, actives largely listed as cytotoxic | 360,000 tested, 1.6% active | AID 686970;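 also: NT is the 2HG producing partner of a matched IDH1 knockdown line; potency is read from the fitted curve at half-maximal effect; 0% = DMSO-treated cells and -100% = media-only wells without cells; nearly all actives have a fitted effect of over 55% in size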
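A 48-hour cytotoxicity screen used HT-1080-NT cells plated 2 hours before compound delivery. ATP-based CellTiter-Glo luminescence measured viability, normalized to DMSO and no-cell controls.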
DT40 TDP1 no CPT = qHTS for Inhibitors of human tyrosyl-DNA phosphodiesterase 1 (TDP1): qHTS in cells in absence of CPT; DT40 Tdp1-/- hTDP1 cells, no CPT, ATP luminescence, 48 h; Potency, µM (highest dose often 46.2 µM), without a hit: at the top dose activity change, negative = growth inhibition, usual class: inhibitors; 420,000 tested, 15% active; AID 686978, 2013; also: potency is read from the fitted curve at half-maximal effect; nearly all actives have a fitted effect of over 55% in size
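Camptothecin absent (DMSO only). Human TDP1-complemented DT40 knockout cells, 400 cells/well, 37 °C for minimum 48 hr; ATP measured via CellTiter-Glo, 30 min dark incubation, luminescence.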
Starred values were filed as active, the others as inactive; i = inactive; ? = inconclusive; . = no result shown. Unless noted, calls follow the shape of the dose curve; as a rule, active = well fitted curve in the direction sought with a large enough effect; inconclusive = small, poorly fitted or top-dose-only effect, or another doubt; inactive = no such curve, though single readings can be large; an effect the other way counts as inactive or inconclusive. Unless noted, % is scaled to controls: 0 for no effect and ±100 for the full control effect.

SMILES	IL1B secr inh	TDP1 cell CPT	HT1080 IDH1KD tx	ELG1 repair inh	HT1080-NT tox	DT40 TDP1 no CPT
Cc1c(-c2nsc(NC(=O)c3cccs3)n2)nnn1-c1ccc(F)cc1	.	?	.	.	.	-28.3%
O=C(Nc1cc(-c2ccc(Cl)cc2)no1)c1ccc(F)cc1	.	-10.2%	.	.	.	-5.8%
Cc1ccc2[nH]c3c(c2c1)CN(C(=O)CN1CCSCC1)CC3	.	.	.	7.6%	.	.
COC(=O)CNC(c1ccccc1)c1cc(Br)ccc1NC(=O)CNC(=O)OCc1ccccc1 (configuration not stated)	?	-10.3%	20.6µM*	?	?	?
O=C(c1ccc2nc(N3CCOCC3)sc2c1)N1CCC(Cc2ccccc2)CC1	-19.6	?	-0.4%	-17.8%	?	23.1µM*
Cc1cccc(C(=O)Nc2ccccc2NC(=O)c2cccc(C)c2)c1	-14.1	-12.8%	-4.0%	?	-4.8%	?
COc1cccc2c1C(CO)N1C(C#N)C3CC(C(=O)O)C(C1C2)N3C (configuration not stated)	-115.9*	0.184µM*	?	0.326µM*	-9.4%	0.206µM*
Oc1cccc(-c2nc3ccc4ccccc4c3c3c2CCC3)c1	0.0	?	?	?	?	20.6µM*
C=CCN(C/C(=N\O)c1sc(C(=O)OCC)nc1C)c1cccc(Br)c1	12.1	?	-10.7%	.	-23.6%	?
Cc1ccc(O)c(CNc2cnc3ccccc3c2)c1	-88.1*	-20.3%	?	?	-13.8%	?
COc1ccc(OCCn2c(N)nc3ccccc32)cc1	-21.0	?	-20.0%	4.8%	-20.7%	23.1µM*
CN(C)c1ccc(/C=C/c2ccnc3ccc4ccccc4c23)cc1	.	0.141µM*	.	.	.	0.126µM*
CCOC(=O)N1CCN(C(=O)C(NC(=O)c2ccc(CC)cc2)C(C)C)CC1 (configuration not stated)	-18.9	8.2µM*	10.7%	?	-6.1%	5.8µM*
CC(=O)c1cccc(NC(=O)c2c(F)c(F)c(F)c(F)c2F)c1	-28.8	?	-7.9%	?	-2.1%	29.1µM*
CC(=O)C1=C(c2cccc([N+](=O)[O-])c2)N(C(C)=O)n2c(C)nnc2S1	-97.6*	4.61µM*	?	?	?	1.84µM*
CN(C)c1ccc(C(I)C(I)c2ccnc3ccccc23)cc1 (configuration not stated)	.	11.2µM*	.	.	.	10µM*
CCOc1cccc(C(=O)Nc2cc(C)c(O)c(-c3nc4ncccc4o3)c2)c1	.	-6.3%	.	.	.	-11.1%
COc1ccc(CN2CC(=O)N(c3ccc(Cl)cc3)C2=S)cc1OC	?	?	-13.4%	?	-9.8%	?
COc1ccccc1NC(=O)C1CCCN(S(=O)(=O)c2ccc3[nH]c(=O)ccc3c2)C1 (configuration not stated)	25.1	20.6µM*	1.1%	-2.4%	6.0%	?
CC1CCCCN1S(=O)(=O)c1ccc(C(=O)N(CCCN(C)C)c2nc3cc4c(cc3s2)OCO4)cc1 (configuration not stated)	i	-29.5%	-1.1%	-8.2%	4.1%	-7.2%
O=C(COCc1cc(-c2cccs2)on1)Nc1ccc(OC(F)(F)F)cc1	.	-17.9%	.	.	.	-19.4%
Oc1ccccc1C1=NC(c2ccccc2)NC(c2ccccc2)C1 (configuration not stated)	?	?	-0.1%	.	15.4%	18.4µM*
Cc1nc2ccc(NC(=O)c3cccc(S(=O)(=O)N4CC(C)OC(C)C4)c3)cc2s1 (configuration not stated)	10.7	7.31µM*	-8.2%	?	-4.6%	11.6µM*
O=C(c1ccncc1)N1CCC2(CC1)CN(c1ccccc1)C2	.	16.4µM*	.	.	.	?
Cc1ccc(C)c(Cn2c(C(C)NC(=O)c3ccccc3)nc3ccccc32)c1 (configuration not stated)	.	?	.	.	.	20.6µM*
SMILES	IL1B secr inh	TDP1 cell CPT	HT1080 IDH1KD tx	ELG1 repair inh	HT1080-NT tox	DT40 TDP1 no CPT
CCCCC(=O)OCC(=O)c1cc(C)n(-c2c(C)n(C)n(-c3ccccc3)c2=O)c1C	0.0	6.4%	3.7%	8.1%	6.4%	-25.0%
CC(C)(C)NC(=O)NC(=O)COC(=O)Cc1c(Cl)cccc1Cl	-54.2*	-0.7%	0.4%	4.1%	-16.2%	-28.1%
COC(c1ccccc1)c1nnc(CCC(=O)N(C)CCCC2CCCC2)o1 (configuration not stated)	-12.6	?	-0.2%	?	17.7%	-26.1%
COc1cccc(CNC(=O)c2ccc(S(=O)(=O)N3CCCCC3)cc2)c1	0.2	-29.1%	-1.2%	.	3.5%	?
Nc1c(-c2ccc(Cl)cc2)cnn1-c1ccccc1	-19.2	-29.0%	-6.8%	?	?	-7.8%
Cc1cccc(N2CCN(C(=O)c3ccc4nc(N5CCCCC5)sc4c3)CC2)c1C	33.6	20.6µM*	4.8%	23.1µM*	7.4%	18.4µM*
CCOC(=O)CNC(=O)CNC(=O)c1ccc(OCC(C)C)cc1	24.5	?	5.8%	-1.2%	0.1%	20.6µM*
Cn1c(N)c(C(=O)COC(=O)/C=C/c2ccccc2)c(=O)n(C)c1=O	0.9	-23.5%	20.2%	-0.6%	16.8%	?
COC(=O)c1[nH]c2ccc(F)cc2c1NS(=O)(=O)c1ccc(OC)cc1	41.1	3.26µM*	?	?	5.17µM*	3.26µM*
CCOC(=O)c1c(NC(=O)CSc2ncccn2)sc(C(=O)NC)c1C	22.0	?	0.1%	-27.7%	-1.2%	?
CCCNS(=O)(=O)c1ccc(N2CCCC2=O)c([N+](=O)[O-])c1	-1.4	-0.8%	4.8%	-4.3%	8.7%	-4.1%
N/C(=N\OC(=O)c1ccccc1Cl)c1cccc([N+](=O)[O-])c1	10.5	-7.4%	8.7%	?	17.9%	?
COc1ccc(C(OC(=O)c2ccco2)C(=O)NC(C)(C)C)cc1OC (configuration not stated)	7.2	-9.8%	-4.6%	.	-2.2%	-10.0%

Screens from PubChem BioAssay.
